PubChem BioAssay AID588778 (Southern Research Institute, 2011)
Out of some 10,000 compounds screened, fewer than 10 were called active. No rule for the calls is given here. These entries were drawn from the full list.

Test: Vibrio cholerae motility inhibitors, OD read-out (AID 588778)
Conditions: stronger effect = higher value
[1] = measured here: bacterial viability at 10 ug/mL

Structure (SMILES) | inhibition (concentration not given here) | inhibition [1] [%]
COc1ccc(C2/C(=C(\O)c3ccc(C)cc3)C(=O)C(=O)N2c2ncc(S(=O)(=O)c3ccc([N+](=O)[O-])cc3)s2)cc1 (configuration not stated) | -0.505% (inactive) | -2.23
Cc1cc(NC(=O)CC2C(=O)N(c3ccccc3)C(=S)N2CCc2ccc(F)cc2)no1 (configuration not stated) | 13.3% (inactive) | 9.96
Cc1ccc(NNC(=O)C(c2ccccc2)c2ccccc2)cc1 | 7.31% (inactive) | 10
Cc1ccc(CN2CC(C(=O)O)CC2=O)cc1 (configuration not stated) | 14.2% (inactive) | -5.3
Cc1ccccc1NC(=O)NNc1ccc(F)cc1 | 15.9% (inactive) | 1.32
CCOC(=O)c1sc(NC(=O)COc2ccc(Cl)cc2Cl)cc1C | 19.1% (inactive) | 13.9
CCOc1ccc2nc(SCC(=O)Nc3ccc4c(c3)OCO4)[nH]c2c1 | 4.79% (inactive) | 2.6
Cn1cc(C2CC(=O)N(c3c(Cl)cccc3Cl)C2=O)c2ccccc21 (configuration not stated) | -0.44% (inactive) | 3.05
CC12CCC(C(=O)NCc3ccc4c(c3)OCO4)(c3nc4ccccc4nc31)C2(C)C (configuration not stated) | 3.2% (inactive) | 0.26
O=[N+]([O-])c1cccc(N2CCOCC2)c1 | 17.3% (inactive) | 4.88
OC(COCc1ccc(Cl)cc1)CN1CCN(c2cccc(Cl)c2)CC1 (configuration not stated) | 37.3% (inactive) | 11.7
COc1ccc(C(=O)CSc2nc(=O)cc(N)n2-c2ccc(C)cc2)cc1OC | -12% (inactive) | -11.4
O=C(CS(=O)(=O)Cc1ccccc1)N1CCN(Cc2ccc3c(c2)OCO3)CC1 | 12.5% (inactive) | 2.65
CN(CCc1ccccn1)S(=O)(=O)c1ccccc1 | 4.78% (inactive) | -3.86
COc1ccc(C(=O)ON2C(=O)CCC2=O)cc1I | 4.65% (inactive) | -0.225
Cc1cc(NC(=O)c2ccccc2Cl)c(OC(=O)c2ccccc2Cl)cc1C | -5.73% (inactive) | -9.05
O=C(Oc1ccccn1)C1COc2ccccc2O1 (configuration not stated) | -4.64% (inactive) | -1.04
Cn1nnc2cc(NC(=O)NCc3ccco3)ccc21 | 9.79% (inactive) | 6.21
COc1cc(N2C(=O)c3cccc4c([N+](=O)[O-])ccc(c34)C2=O)ccc1-n1nc(C)cc1C | 3.2% (inactive) | -0.9
CC(=O)Nc1sc(/C(C#N)=C/c2ccc(N(C)C)cc2)nc1-c1ccc(C)cc1 | 2.79% (inactive) | -2.29
O=[N+]([O-])c1ccccc1OCCCNCc1ccco1 | 11% (inactive) | 4.43
CC(C)(C)SCCNC(=S)Nc1ccccc1 | 32.6% (inactive) | 4.53
COC(=O)C1=C(C)N=C2SCCC(=O)N2C1/C=C/c1ccccc1 (configuration not stated) | -20.3% (inactive) | -9.41
CCSc1ncc(Cl)c(C(=O)Nc2c(C)n(C)n(-c3ccccc3)c2=O)n1 | -0.94% (inactive) | -0.4
CC(=O)N(Cc1cc2ccc(C)cc2[nH]c1=O)c1ccc(C)cc1C | -16.5% (inactive) | -2.06
O=C(O)CCCCN1Cc2ccccc2C1 | 2.35% (inactive) | 7.06
